Screens: PubChem BioAssay, The Scripps Research Institute Molecular Screening Center
In the library only some 0.9% were active in any assay of this set; here they are far more common.
SRC2 TRFRET art – flags TR-FRET format artefacts in PPARgamma SRC-2 recruitment agonist screen; TR-FRET artefact counter-screen; active compounds read high; TR-FRET ratio at 8 µM; 0.4% of 200,000 active
PPARg SRC1 recr – PPARgamma-driven SRC-1 recruitment agonism; P37231; PPARgamma-SRC-1 coactivator recruitment biochemical assay; activation, % at 8 µM; 0.41% of 200,000 active; in the data active means activation above about 19%;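 further: 0% = DMSO and 100% = reference agonist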
Target sequence (P37231 whole entry, looked up): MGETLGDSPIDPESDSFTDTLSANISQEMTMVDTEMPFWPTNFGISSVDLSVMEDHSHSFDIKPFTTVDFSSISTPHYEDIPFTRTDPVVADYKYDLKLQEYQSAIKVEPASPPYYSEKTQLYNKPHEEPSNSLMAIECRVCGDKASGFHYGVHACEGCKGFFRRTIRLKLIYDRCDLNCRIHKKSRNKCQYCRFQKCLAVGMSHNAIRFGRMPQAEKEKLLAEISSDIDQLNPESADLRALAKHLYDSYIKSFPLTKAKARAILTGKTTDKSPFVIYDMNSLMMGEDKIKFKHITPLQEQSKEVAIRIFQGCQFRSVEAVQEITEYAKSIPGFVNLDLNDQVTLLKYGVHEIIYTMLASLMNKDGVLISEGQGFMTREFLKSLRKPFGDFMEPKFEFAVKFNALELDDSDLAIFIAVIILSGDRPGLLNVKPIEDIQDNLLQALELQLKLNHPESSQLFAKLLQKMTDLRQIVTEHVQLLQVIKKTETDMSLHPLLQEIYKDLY
SRC3 TRFRET art – flags TR-FRET format artefacts in PPARgamma SRC-3 recruitment agonist screen. TR-FRET artefact counter-screen, PPARgamma/SRC-3 format; active compounds read high. TR-FRET ratio at 8 µM. 0.39% of 99,000 active
PPARg SRC-3 ag – agonists of human PPARgamma SRC-3 coactivator recruitment. P37231. biochemical PPARgamma/SRC-3 coactivator recruitment assay. activation, % at 8 µM. 0.26% of 200,000 active; in the data active means activation above about 23%;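 further: 0% = DMSO and 100% = reference agonist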
PPARg SRC2 recr – agonists of SRC-2 recruitment by human PPARgamma | AID 1032 | P37231 | activation, % at 8 µM | PPARgamma LBD-SRC-2 recruitment, biochemical | 0.34% of 200,000 active; in the data active means activation above about 22%;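 further: 0% = vehicle and 100% = reference agonist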
SRC1 TRFRET art – TR-FRET artefact, counter-screen to PPARgamma/SRC-1 agonist assay; TR-FRET detection artefact counter-screen, emission ratio; active compounds read high; TR-FRET ratio at 8 µM; 0.34% of 99,000 active; AID 1051; in the data active means TR-FRET ratio above about 2300
PPARg SRC2 conf – human PPARgamma SRC-2 recruitment agonism, confirmation | biochemical SRC-2 recruitment by PPARgamma | activation, % at 8 µM | 52% of 790 active | shares compounds with PPARg SRC-3 ag; in the data active means activation above about 22%;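 further: 0% = vehicle alone and 100% = reference agonist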
PPARg SRC1 conf – confirmation of agonists of SRC-1 recruitment by human PPARgamma; PPARgamma–SRC-1 coactivator recruitment biochemical assay; shares compounds with PPARg SRC-3 ag; 43% of 790 active; activation, % at 8 µM; in the data active means activation above about 20%;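 further: 0% = vehicle wells and 100% = reference agonist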
PPARg SRC3 ag – human PPARgamma SRC-3 recruitment agonism, confirmation; activation, % at 8 µM; 29% of 790 active; biochemical PPARgamma-SRC-3 coactivator recruitment, agonist mode; shares compounds with PPARg SRC-3 ag; in the data active means activation above about 24%;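 further: 0% = vehicle wells and 100% = reference agonist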
* marks the source's active call; other numbers are inactive results. Unless noted, no stated cut-off is given here; in the data, active means TR-FRET ratio above about 2000; inactive means the rest.

For COc1ccc(C2C(C(=O)c3ccco3)=C(O)C(=O)N2c2nnc(C)s2)cc1 (configuration not stated) the results were SRC2 TRFRET art 2089*, PPARg SRC1 recr 25*, SRC3 TRFRET art 2261*, PPARg SRC-3 ag 21, PPARg SRC2 recr 18, SRC1 TRFRET art 2503*, PPARg SRC2 conf 31*, PPARg SRC1 conf 25* and PPARg SRC3 ag 17.
For Cn1c(N=Nc2ccc(N3CCOCC3)cc2)[n+](C)c2ccccc21 the results were SRC2 TRFRET art 2551*, PPARg SRC1 recr 43*, SRC3 TRFRET art 2227*, PPARg SRC-3 ag 39*, PPARg SRC2 recr 53*, SRC1 TRFRET art 2668*, PPARg SRC2 conf 22, PPARg SRC1 conf 18 and PPARg SRC3 ag 17.
Cc1cccc(NC(=O)CSc2ncnc3c2oc2ccccc23)c1 was read as SRC2 TRFRET art 1711, PPARg SRC1 recr 11, PPARg SRC-3 ag 14 and PPARg SRC2 recr 19.
For CC1(C)Cc2ccccc2-c2nnc(SCC(=O)N3CCc4ccccc43)n21 the results were SRC2 TRFRET art 1651, PPARg SRC1 recr 24*, PPARg SRC-3 ag 25, PPARg SRC2 recr 17, PPARg SRC2 conf 13, PPARg SRC1 conf 13 and PPARg SRC3 ag 11.
`CC(=O)c1cccc(NC(=O)COc2ccccc2C(=O)c2cc(C#N)c(=O)n(C3CCCCC3)c2)c1` gave SRC2 TRFRET art 1658, PPARg SRC1 recr 0, SRC3 TRFRET art 1952, PPARg SRC-3 ag 1, PPARg SRC2 recr 2 and SRC1 TRFRET art 1806.
For CC(=O)c1sc(Nc2ccccn2)nc1C the results were SRC2 TRFRET art 2724*, PPARg SRC1 recr 53*, PPARg SRC-3 ag 74*, PPARg SRC2 recr 48*, PPARg SRC2 conf 38*, PPARg SRC1 conf 25* and PPARg SRC3 ag 26*.
Screening COC(=O)CSc1nnc2n1C(C)(C)Cc1ccccc1-2 returned SRC2 TRFRET art 1643, PPARg SRC1 recr 11, PPARg SRC-3 ag -10 and PPARg SRC2 recr 3.
CC(/C=N/N1C(=O)CSC1=S)=C\c1ccccc1 was read as SRC2 TRFRET art 1553, PPARg SRC1 recr -5, SRC3 TRFRET art 1296, PPARg SRC-3 ag -1, PPARg SRC2 recr -6 and SRC1 TRFRET art 1935.
Screening Cc1cccc(S(=O)(=O)C(C#N)c2nc3ccccc3nc2N2CCCC2)c1 (configuration not stated) returned SRC2 TRFRET art 1588, PPARg SRC1 recr 19*, PPARg SRC-3 ag 14, PPARg SRC2 recr 11, PPARg SRC2 conf 8, PPARg SRC1 conf 11 and PPARg SRC3 ag 6.
CCN(C(=O)c1ccco1)c1nc(CC(=O)Nc2ccc(Cl)cc2)cs1 was read as SRC2 TRFRET art 1541, PPARg SRC1 recr -2, PPARg SRC-3 ag 4 and PPARg SRC2 recr -6.
Screening c1ccc2[nH]c(CSc3ncnc4c3oc3ccccc34)nc2c1 returned SRC2 TRFRET art 2940*, PPARg SRC1 recr 44*, PPARg SRC-3 ag 72*, PPARg SRC2 recr 71*, PPARg SRC2 conf 44*, PPARg SRC1 conf 30* and PPARg SRC3 ag 29*.
For CCN(CC)CCCN1C(=O)C(O)=C(C(=O)c2cc3ccccc3o2)C1c1ccccn1 (configuration not stated) the results were SRC2 TRFRET art 2586*, PPARg SRC1 recr 43*, PPARg SRC-3 ag 62*, PPARg SRC2 recr 48*, PPARg SRC2 conf 40*, PPARg SRC1 conf 30* and PPARg SRC3 ag 27*.
COc1ccccc1-c1n[nH]c(=S)n1-c1ccccc1 was read as SRC2 TRFRET art 2941*, PPARg SRC1 recr 62*, PPARg SRC-3 ag 84*, PPARg SRC2 recr 63*, PPARg SRC2 conf 57*, PPARg SRC1 conf 39* and PPARg SRC3 ag 39*.
